The source of these data is PubChem BioAssay (EPA / NIEHS).

Calls of active or inactive are those of the source. How the source made its calls: active means hit-call score of the fitted dose curve at least 0.9, where 1 is the maximum; inactive means score below 0.9.

Experiment [1] is described as follows: APR_HepG2_P-H2AX_72hr: Apredica 72-hour HepG2 Assay for H2AX Phosphorylation (AID 2282916).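 Further: phospho-histone H2A.x immunostain intensity per cell marking DNA damage.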 Conditions: imaging, actives raise or lower the signal. The method, boiled down: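 Phospho-H2A.x imaging endpoint in HepG2 after 72 hr compound exposure (0.39–200 uM, duplicate wells). Activity derived by bidirectional curve fitting with DMSO as baseline.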
Experiment [2] in a line: APR_HepG2_MitoMembPot_72hr: Apredica 72-hour HepG2 Assay for Mitochondrial Membrane Potential (AID 2282917). Conditions: imaging, actives raise or lower the signal. The method, boiled down:
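Membrane potential read by MitoTracker Red CMXRos (250 nM, 30 min, pre-fixation) fluorescence imaging of HepG2 after 72 hr exposure. Ten concentrations, 0.39–200 uM, duplicate wells, 0.5% DMSO; fitted in both directions against DMSO baseline.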

A short description of experiment [3]: APR_HepG2_MitoticArrest_72hr: Apredica 72-hour HepG2 Assay for Mitotic Arrest (AID 2282918). Conditions: high-content imaging, actives raise or lower the signal. The method, boiled down: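 HepG2, 72 hr exposure, 0.39–200 uM in duplicate, 0.5% v/v DMSO final. Formaldehyde-fixed, Triton-permeabilized, anti-phospho-histone H3/FITC plus Hoechst. ArrayScan imaging at 20x; curves fit bidirectionally against DMSO baseline.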

Experiment [4] is described as follows: APR_HepG2_MicrotubuleCSK_72hr: Apredica 72-hour HepG2 Assay for Microtubule CSK Stabilty (AID 2282919). Conditions: HepG2 microtubule cytoskeleton, high-content imaging, actives raise or lower the signal. The procedure, abridged: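 High-content imaging of alpha-tubulin staining in fixed HepG2 cells after 72 hr treatment with ten concentrations from 0.39 to 200 uM (0.5% DMSO). Fitting was bidirectional against DMSO; taxol served as positive control.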

A short description of experiment [5]: APR_HepG2_P-H2AX_24hr: Apredica 24-hour HepG2 Assay for H2AX Phosphorylation (AID 2282920). Conditions: high-content imaging, actives raise or lower the signal. The method, boiled down: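 HCS fluorescence imaging of phospho-H2A.x immunostain (with Hoechst 33342 nuclear counterstain) in HepG2 after 24 hr compound exposure; 10 concentrations, 0.39–200 uM, duplicate wells, 0.5% v/v DMSO. Gain or loss of signal fitted relative to DMSO baseline.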

Experiment [6] is described as follows: APR_HepG2_StressKinase_72hr: Apredica 72-hour HepG2 Assay for Stress Kinase (AID 2282921). Conditions: HepG2 stress kinase (phospho-c-Jun) imaging, actives raise or lower the signal. The method, boiled down: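 Stress kinase signal reflects nuclear phospho-c-Jun staining in fixed, permeabilized cells exposed 72 h to compound at 0.39–200 uM; DMSO-normalized, fitted for increases or decreases.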

Experiment [7] in a line: APR_HepG2_StressKinase_24hr: Apredica 24-hour HepG2 Assay for Stress Kinase (AID 2282922). Conditions: HepG2 stress kinase (phospho-c-Jun) imaging, actives raise or lower the signal. The procedure, abridged: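 High-content imaging of phospho-c-Jun immunofluorescence in fixed, permeabilized HepG2 cells after 24 h dosing. Ten concentrations, 0.39 to 200 uM, run in duplicate at 0.5% v/v DMSO; gain or loss of signal versus DMSO.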

Experiment [8] in a line: APR_HepG2_MitoMass_72hr: Apredica 72-hour HepG2 Assay for Mitochondrial Mass (AID 2282924).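 Further: MitoTracker Red CMXRos stain intensity per cell imaged as mitochondrial mass.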 The conditions noted are these: high-content imaging, actives raise or lower the signal. The procedure, abridged:
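Readout is imaged MitoTracker Red (250 nM, 30 min, pre-fixation) signal, fitted bidirectionally against DMSO baseline. Human HepG2 liver cells received compound 0.39–200 uM in duplicate for 72 hr, final DMSO 0.5%.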

The nature of experiment [9]: APR_HepG2_NuclearSize_72hr: Apredica 72-hour HepG2 Assay for Nuclear Size (AID 2282925). The conditions noted are these: high-content imaging, actives raise or lower the signal. The procedure, abridged:
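Nuclear size was read by high-content imaging of Hoechst 33342 stain after formaldehyde fixation. Compounds ran 72 h on HepG2 at 0.39 to 200 uM, with final DMSO 0.5% v/v. Curves fitted both directions relative to DMSO control.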

Experiment [10] can be described thus: APR_HepG2_p53Act_72hr: Apredica 72-hour HepG2 Assay for p53 Activation (AID 2282923).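 Further: average cellular p53 protein immunofluorescence intensity in HepG2 cells.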 The conditions noted are these: high-content imaging, actives raise or lower the signal. The procedure, abridged:
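Fixed-cell p53 staining (sheep primary, Cy5 secondary) measured by fluorescence imaging following 72 hr treatment at 0.39–200 uM in 0.5% DMSO; DMSO served as negative control and baseline.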

On to `CC(COCC(C)OC(=O)c1ccccc1)OC(=O)c1ccccc1` (centres undefined), for which the call in experiment [1], in experiment [2], in experiment [3], in experiment [4], in experiment [5] and in [6] was inactive. For the same compound, the compound was called inactive in experiment [7], in [8] and in [9].
With `C#CC(O)C(CC)CCCC` (centres undefined), the call in experiment [1], in experiment [2], in experiment [3], in experiment [4], in [5] and in experiment [6] was inactive. Also, the compound was called inactive in experiment [7], in experiment [8] and in experiment [9].
In the case of `CC(=O)[C@@]1(O)CC[C@H]2[C@@H]3CCC4=CC(=O)CC[C@]4(C)[C@H]3CC[C@@]21C`, the call in [1], in experiment [2], in experiment [3], in experiment [4], in [5] and in [6] was inactive. Further, the call in experiment [7], in [8] and in experiment [9] was inactive.
With `CC1(C)C(=O)NC(=O)N1CO`, the call in experiment [1], in experiment [2], in [4], in experiment [5], in [6] and in experiment [7] was inactive. The compound was called inactive in experiment [10] and in experiment [9]. Also, the AC50 in experiment [8] is 100 µM (active).
As for `N[C@@H](Cc1c[nH]c2ccccc12)C(=O)O`, the outcome in experiment [1], in [2], in experiment [3], in experiment [4], in experiment [5] and in experiment [6] was inactive. Besides, the compound was classed as inactive in experiment [7], in experiment [8] and in experiment [9].
Turning to `NC1CCCCC1`, the call in experiment [1], in experiment [2], in experiment [3], in experiment [4], in experiment [5] and in [6] was inactive. Further, the call in [7], in [8] and in experiment [9] was inactive.
For `O=C(O)c1cccnc1`, the compound was called inactive in experiment [1], in [2], in experiment [4], in [5], in experiment [6] and in experiment [7]. Further, the compound was classed as inactive in experiment [8] and in [9]. For the same compound, the AC50 in experiment [3] was 116 µM (active).
Turning to `NCCOCCOCCN`, the AC50 in experiment [1] was 6.09 µM (active); in experiment [4], 96.6 µM (active); in [5], 76.5 µM (active); in [7], 100 µM (active); in [10], 7.09 µM (active); in experiment [8], 84.5 µM (active). Moreover, the AC50 in experiment [9] is 3.84 µM (active). For the same compound, the call in experiment [2] and in experiment [6] was inactive.
Take `O=C(N[C@@H](c1ccccc1)[C@@H]1CCCCN1)c1cccc(C(F)(F)F)c1Cl`: the AC50 is 6.64 µM (active) in [1], 9.47 µM (active) in experiment [3], 14.3 µM (active) in experiment [5] and 34.3 µM (active) in experiment [8]. The compound was called inactive in [2], in [4], in experiment [6], in experiment [7] and in experiment [9].
As to `COC(=O)CCCC(=O)OC`, the compound was called inactive in experiment [1], in experiment [2], in experiment [4], in [5], in experiment [6] and in experiment [7]. Also, the call in [10], in [8] and in [9] was inactive.
For `C=CCc1ccc(OC)c(OC)c1`, the result in experiment [1], in [2], in experiment [4], in experiment [5], in experiment [6] and in [7] was inactive. Moreover, the outcome in [10], in [8] and in [9] was inactive.
Regarding `Cc1cc(Cc2ccc(N)c(C)c2)ccc1N`, the outcome in experiment [1], in [2], in experiment [4], in experiment [5], in [6] and in [7] was inactive. The compound was called inactive in [10] and in experiment [9]. Also, in [8], the AC50 is 67.3 µM (active).
As to `CC(=O)OC1CC(C)OC(C)O1` (centres undefined), the compound was classed as inactive in experiment [1], in experiment [2], in experiment [3], in [4], in experiment [5] and in experiment [6]. The call in [7], in experiment [8] and in experiment [9] was inactive.
With `O=C(NS(=O)(=O)/C=C/c1cccs1)c1ccc(F)cc1Br`, the call in [1], in experiment [2], in experiment [3], in [4], in experiment [5] and in experiment [6] was inactive. Moreover, the call in experiment [7], in experiment [8] and in [9] was inactive.
As for `Cc1cn([C@H]2C=C[C@@H](CO)O2)c(=O)[nH]c1=O`, the call in [1], in experiment [2], in experiment [3], in [4], in experiment [5] and in [6] was inactive. Further, the call in [7], in experiment [8] and in experiment [9] was inactive.
In the case of `CC(C)COC(=O)CCCCC(=O)OCC(C)C`, the compound was called inactive in experiment [1], in experiment [2], in experiment [3], in [4], in [5] and in experiment [6]. In addition, the result in experiment [7], in experiment [8] and in experiment [9] was inactive.
On to `NC=O`, for which the compound was classed as inactive in [1], in [2], in experiment [3], in experiment [4], in experiment [5] and in experiment [6]. Further, the call in experiment [7], in experiment [8] and in experiment [9] was inactive.
Regarding `CC(C)(O)c1ccc(CNC(=O)c2cccnc2Oc2ccc(F)cc2)cc1`, the call in [1], in experiment [2], in experiment [4], in experiment [5], in experiment [6] and in experiment [7] was inactive. Besides, the outcome in experiment [10], in experiment [8] and in experiment [9] was inactive.
Take `C/C=C/C=C/C(=O)O`: the AC50 in experiment [1] is 93 µM (active); in experiment [3] it was 98.2 µM (active); in experiment [8], 47.5 µM (active); in [9], 60.7 µM (active). The outcome in experiment [2], in [4], in experiment [5], in experiment [6] and in experiment [7] was inactive.
Regarding `C/C=C/c1ccc(OC)cc1`, the outcome in experiment [1], in experiment [2], in [3], in [4], in [5] and in experiment [6] was inactive. Further, the call in experiment [7], in experiment [8] and in experiment [9] was inactive.
`Nc1nc(=S)c2[nH]cnc2[nH]1`: the AC50 in experiment [1] was 30.5 µM (active). Also, the call in experiment [2], in experiment [4], in experiment [5], in [6], in experiment [7] and in experiment [8] was inactive. Moreover, in [9], the compound was called inactive.
As to `CC(N)=O`, the outcome in experiment [1], in experiment [2], in [4], in [5], in [6] and in experiment [7] was inactive. Moreover, the call in experiment [8] and in experiment [9] was inactive.
For `CCOCCOCCO`, the compound was called inactive in [1], in [2], in experiment [4], in experiment [5], in experiment [6] and in experiment [7]. Also, the result in experiment [10], in experiment [8] and in [9] was inactive.
In the case of `CCCCCCCC(=O)OC`, the outcome in experiment [1], in experiment [2], in experiment [4], in [5], in [6] and in [7] was inactive. The result in experiment [10], in [8] and in experiment [9] was inactive.

As a reminder, the AC50 is the concentration at which the activity in the assay is half-maximal.
